Test [1] in a line: antimalarial activity against Dd2 strain (AID 2302;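 active means growth inhibition above 50% at the single 2 µM test dose, taken to imply half-maximal potency below 2 µM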;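 further: 0% = DMSO untreated growth and 100% = chloroquine plus artemisinin killed control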). Conditions: P. falciparum Dd2 in RBCs, LDH growth readout, 72 h; at 2 µM; hits give high values.
Test [2] is described as follows: human hepatoma cell viability loss – ATP luminescence, cytotoxicity control for P. falciparum antimalarial project, primary screen (AID 2303;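 active means inhibition above 50%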;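 further: 0% = DMSO wells and 100% = digitonin-killed cells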). The note with it: HepG2 viability, 24-48 h, at 10 µM, hits give high values.
For test [3], the target named is L-lactate dehydrogenase (Plasmodium falciparum (isolate CDC / Honduras)) (UniProt Q27743). Description: PfLDH activity inhibition – cell lysate, 3D7 strain, counter-screen for P. falciparum growth inhibition project (AID 2304).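 Further: 0% = vehicle and 100% = reference inhibitor.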 The note with it: P. falciparum 3D7 crude extract, LDH APAD/NBT absorbance; at 2 µM; hits give high values.
Chain of L-lactate dehydrogenase (Plasmodium falciparum (isolate CDC / Honduras)) (Q27743 whole entry, looked up): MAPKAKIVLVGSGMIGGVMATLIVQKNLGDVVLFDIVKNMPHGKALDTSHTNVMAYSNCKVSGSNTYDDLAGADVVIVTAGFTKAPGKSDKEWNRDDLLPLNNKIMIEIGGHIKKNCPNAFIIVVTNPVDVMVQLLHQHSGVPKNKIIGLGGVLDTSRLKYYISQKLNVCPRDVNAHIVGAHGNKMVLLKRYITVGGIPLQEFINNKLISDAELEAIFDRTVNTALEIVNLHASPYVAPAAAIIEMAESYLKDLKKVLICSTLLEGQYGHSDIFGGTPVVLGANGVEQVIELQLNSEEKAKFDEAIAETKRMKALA
Test [4] is described as follows: inhibition of 3D7 malaria parasite growth – strain 3D7 (AID 2306).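 Further: 0% = DMSO wells and 100% = chloroquine plus artemisinin control wells.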 Conditions: P. falciparum 3D7 erythrocytic growth, LDH absorbance, 72 h; at 2 µM; hits give high values.
In test [5] the target is Calcium-dependent protein kinase 1 (Plasmodium falciparum (isolate 3D7)) (UniProt P62344). As to the kind of experiment: PfCDPK1 kinase inhibitors, biochemical, TCAMS library (AID 1159585; cut-off not given, nearly all actives have IC50 up to about 0.98 µM;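 further: inhibitors leave more ATP so luminescence rises with inhibition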). Conditions: recombinant PfCDPK1, Kinase-Glo ATP depletion luminescence.
Chain of Calcium-dependent protein kinase 1 (Plasmodium falciparum (isolate 3D7)) (P62344 whole entry, looked up): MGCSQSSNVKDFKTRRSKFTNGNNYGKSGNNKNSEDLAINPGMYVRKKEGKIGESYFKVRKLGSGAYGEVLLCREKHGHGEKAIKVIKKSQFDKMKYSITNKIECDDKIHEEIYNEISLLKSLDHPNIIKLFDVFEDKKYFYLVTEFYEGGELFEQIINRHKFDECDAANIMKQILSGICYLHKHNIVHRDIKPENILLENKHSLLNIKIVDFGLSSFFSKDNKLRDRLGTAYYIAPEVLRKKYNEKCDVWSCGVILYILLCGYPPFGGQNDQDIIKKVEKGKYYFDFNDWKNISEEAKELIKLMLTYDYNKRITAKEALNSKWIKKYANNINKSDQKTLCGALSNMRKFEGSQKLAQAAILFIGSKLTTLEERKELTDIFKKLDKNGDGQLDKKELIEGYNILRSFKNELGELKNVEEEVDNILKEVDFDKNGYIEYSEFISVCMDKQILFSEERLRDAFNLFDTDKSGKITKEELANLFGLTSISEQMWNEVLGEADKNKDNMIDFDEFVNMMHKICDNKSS
Test [6] has as its target Plasmodium falciparum protein kinase 6 (PK6, PF3D7_1337100) (UniProt Q8IDW1). As to the kind of experiment: PfPK6 kinase inhibitors, biochemical, TCAMS library (AID 1159586). The note with it: recombinant PfPK6, Kinase-Glo ATP depletion luminescence.
In test [7] the target is Protein kinase 7 (PK7), Plasmodium falciparum 3D7 (PF3D7_0213400) (UniProt Q7YTF7). Description: inhibition of Plasmodium PK7 catalytic activity – biochemical, TCAMS antimalarial set, Kinase-Glo luminescence (AID 1159587). Conditions: recombinant PfPK7, Kinase-Glo ATP depletion luminescence.
Chain of Protein kinase 7 (PK7), Plasmodium falciparum 3D7 (PF3D7_0213400) (Q7YTF7 1-343): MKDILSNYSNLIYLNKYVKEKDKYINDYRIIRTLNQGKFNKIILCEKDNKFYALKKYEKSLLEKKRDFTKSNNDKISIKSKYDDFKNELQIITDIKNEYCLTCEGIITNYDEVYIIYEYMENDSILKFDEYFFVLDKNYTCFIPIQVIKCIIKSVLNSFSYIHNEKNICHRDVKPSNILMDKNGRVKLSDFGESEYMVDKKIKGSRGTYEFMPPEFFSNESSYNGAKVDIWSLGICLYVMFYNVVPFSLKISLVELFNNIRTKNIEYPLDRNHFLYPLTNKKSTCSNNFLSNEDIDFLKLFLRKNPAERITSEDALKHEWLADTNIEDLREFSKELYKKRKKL
Test [8] addresses Calcium-dependent protein kinase 4 (Plasmodium falciparum (isolate 3D7)) (UniProt Q8IBS5). As to the kind of experiment: PfCDPK4 kinase inhibitors, biochemical, TCAMS library (AID 1159588; cut-off not given, nearly all actives have IC50 up to about 0.91 µM). The note with it: recombinant PfCDPK4, Kinase-Glo ATP depletion luminescence.

Unmarked numbers belong to inactive results. For part of these data: Results with a measured potency or affinity are listed apart. Activity calls are given as the source filed them. Unless noted, how the calls were made is not given here.

Chain of Plasmodium falciparum protein kinase 6 (PK6, PF3D7_1337100) (Q8IDW1 1-305): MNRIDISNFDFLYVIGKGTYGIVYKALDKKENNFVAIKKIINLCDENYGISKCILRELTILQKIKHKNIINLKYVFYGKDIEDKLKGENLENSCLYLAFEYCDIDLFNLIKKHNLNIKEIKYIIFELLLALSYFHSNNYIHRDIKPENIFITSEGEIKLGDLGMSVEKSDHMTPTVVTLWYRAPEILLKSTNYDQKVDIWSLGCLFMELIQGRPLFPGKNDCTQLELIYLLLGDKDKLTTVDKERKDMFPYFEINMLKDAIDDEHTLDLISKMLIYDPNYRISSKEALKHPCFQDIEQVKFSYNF
Chain of Calcium-dependent protein kinase 4 (Plasmodium falciparum (isolate 3D7)) (Q8IBS5 whole entry, looked up): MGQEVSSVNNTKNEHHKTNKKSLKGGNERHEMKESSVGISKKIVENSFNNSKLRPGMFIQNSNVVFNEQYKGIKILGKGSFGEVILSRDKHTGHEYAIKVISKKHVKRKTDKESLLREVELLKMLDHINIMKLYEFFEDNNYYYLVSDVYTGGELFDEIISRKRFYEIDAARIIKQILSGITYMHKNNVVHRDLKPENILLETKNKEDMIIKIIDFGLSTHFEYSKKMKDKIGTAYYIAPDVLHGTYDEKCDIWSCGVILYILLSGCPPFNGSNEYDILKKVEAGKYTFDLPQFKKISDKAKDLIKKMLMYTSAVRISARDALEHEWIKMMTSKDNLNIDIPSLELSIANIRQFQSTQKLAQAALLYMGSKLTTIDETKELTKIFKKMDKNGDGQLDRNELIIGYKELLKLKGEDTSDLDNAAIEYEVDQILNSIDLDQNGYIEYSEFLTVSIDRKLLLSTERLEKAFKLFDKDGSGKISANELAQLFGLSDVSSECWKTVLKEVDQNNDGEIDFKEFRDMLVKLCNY

In the case of `Cc1cccc2[nH]c(-c3ccc(-c4cccc(NC(=O)Nc5cccc(C#N)c5)c4)cc3)nc12`, the growth inhibition in test [1] was 86% (active); in test [4] it was 102% (active). The inhibition in test [2] was 25%; in test [3], 7%. Also, the outcome in test [5], in test [6], in test [7] and in test [8] was inactive.

For the compound `O=c1cc(NC[C@H]2CCC[C@@H]2NC2CCCc3c2[nH]c2ccccc32)[nH]c2ccccc12` (stereo partly drawn), the growth inhibition in test [1] was 25%; in test [4], 101% (active). The inhibition was 6% in test [2] and -6% in test [3]. The outcome in test [5], in test [6], in test [7] and in test [8] was inactive.

Take `O=[N+]([O-])c1ccc(/C=N/Nc2cc(-c3ccccc3)nc3ccccc23)o1`: the results for the growth inhibition in test [1] and in test [4] were 49% and 93% (active), respectively. The inhibition in test [2] was 48%; in test [3] it was -5%. Further, the result in test [5], in test [6], in test [7] and in test [8] was inactive.

`Cc1cc(C)c(NC(=O)N[C@H]2CCN(CCCCCNC(=O)/C=C/c3ccc(Cl)c(Cl)c3)C2)c(C)c1`: the growth inhibition was 3% in test [1] and 91% (active) in test [4]. In addition, the inhibition is 12% in test [2] and -4% in test [3]. Further, the outcome in test [5], in test [6], in test [7] and in test [8] was inactive.

On to `COc1ccccc1-n1ccnc1SCC(=O)Nc1cccc(C(F)(F)F)c1`, for which the growth inhibition in test [1] was 96% (active); in test [4] it was 95% (active). In addition, the figures for the inhibition in test [2] and in test [3] were 1% and -2%, respectively. Further, the result in test [5], in test [6], in test [7] and in test [8] was inactive.

For the compound `Cc1cccc2[nH]c(-c3ccc(-c4ccc(CNC(C)C)cc4)cc3)nc12`, the growth inhibition is 62% (active) in test [1] and 99% (active) in test [4]. The figures for the inhibition in test [2] and in test [3] were 12% and 0%, respectively. Further, the outcome in test [5], in test [6], in test [7] and in test [8] was inactive.

In the case of `CCC[C@@H]([C@@H](CC(C)C)C(=O)N[C@@H](CCCCNC(=O)c1cccc(OC)c1)C(=O)Nc1nccs1)N(O)C=O`, the growth inhibition in test [1] is 99% (active); in test [4], 100% (active). Also, the inhibition in test [2] is 5%; in test [3] it was -4%. For the same compound, the result in test [5], in test [6], in test [7] and in test [8] was inactive.

`Cc1ccc(Nc2nnc(SCC(=O)Nc3ccc(CN4CCCC4)cc3)s2)cc1`: the growth inhibition was -2% in test [1] and 91% (active) in test [4]. In addition, the inhibition in test [2] is 4%; in test [3], -2%. In addition, the outcome in test [5], in test [6], in test [7] and in test [8] was inactive.

For `CNCc1cccc2[nH]c(-c3csc(Cc4cc(Cl)ccc4OCC(C)C)n3)nc12`, the growth inhibition in test [1] is 33%; in test [4] it was 100% (active). Also, the inhibition is 9% in test [2] and -4% in test [3]. In addition, the result in test [5], in test [6], in test [7] and in test [8] was inactive.

Consider `CCCCC(=O)Nc1cc(=O)[nH]c2nc(-c3ccc(Cl)cc3)nn12`, for which the figures for the growth inhibition in test [1] and in test [4] were 77% (active) and 89% (active), respectively. In addition, the values for the inhibition in test [2] and in test [3] were 1% and 0%, respectively. The outcome in test [5], in test [6], in test [7] and in test [8] was inactive.

Take `Cc1cc(C(=O)NC2CCN(CC3(c4ccccc4)CCCCC3)CC2)on1`: the results for the growth inhibition in test [1] and in test [4] were 95% (active) and 97% (active), respectively. Moreover, the inhibition in test [2] and in test [3] was -3% in each case. The outcome in test [5], in test [6], in test [7] and in test [8] was inactive.

Consider `CCN(CC)CCNC(=O)c1ccc(NC(=O)c2cn(-c3ccccc3)nc2-c2cccs2)cc1`, for which the growth inhibition in test [1] was 94% (active); in test [4], 103% (active). Moreover, the inhibition in test [2] was 30%; in test [3], -1%. The result in test [5], in test [6], in test [7] and in test [8] was inactive.

On to `COc1ccc(NC(=O)NC2CCN(c3ccnc4cc(Cl)ccc34)CC2)cc1`, for which the growth inhibition in test [1] is 64% (active); in test [4], 83% (active). For the same compound, the inhibition in test [2] was 5%; in test [3] it was -10%. The outcome in test [5], in test [6], in test [7] and in test [8] was inactive.

For `Oc1cccc(-c2nc3ccc(C4=N[C@@H]5CCCC[C@H]5N4)cc3[nH]2)c1`, the growth inhibition in test [1] is 99% (active); in test [4], 94% (active). The inhibition in test [2] was 3%; in test [3], 2%. The outcome in test [5], in test [6], in test [7] and in test [8] was inactive.

Take `CC(=NNC(=S)NC(c1ccccc1)c1ccccc1)c1ccccn1`: the figures for the growth inhibition in test [1] and in test [4] were 97% (active) and 98% (active), respectively. In addition, the inhibition was 45% in test [2] and -2% in test [3]. Moreover, the outcome in test [5], in test [6], in test [7] and in test [8] was inactive.

Take `NC(N)=NC(=O)Nc1cc(Br)c(Br)c(Br)c1`: the figures for the growth inhibition in test [1] and in test [4] were 89% (active) and 101% (active), respectively. Besides, the inhibition in test [2] was 0%; in test [3] it was 1%. The result in test [5], in test [6], in test [7] and in test [8] was inactive.

As for `Cc1[nH]c(C)c(-c2ccc(-c3cccc(Cl)c3)nc2)c(=O)c1Br`, the growth inhibition in test [1] and in test [4] was 96% (active) throughout. Besides, the inhibition in test [2] is 10%; in test [3], 3%. Further, the outcome in test [5], in test [6], in test [7] and in test [8] was inactive.

As for `COc1ccc(CNC2CCN(C)CC2)cc1-c1ccc(S(=O)(=O)NC2CCC2)cc1`, the growth inhibition in test [1] is 76% (active); in test [4], 98% (active). The inhibition is 58% (active) in test [2] and 1% in test [3]. For the same compound, the result in test [5], in test [6], in test [7] and in test [8] was inactive.

As to `O=C(/C=C/c1ccc2ccccc2c1)NCC1(c2ccc(-c3ccccc3)cc2)CCOCC1`, the figures for the growth inhibition in test [1] and in test [4] were 34% and 95% (active), respectively. For the same compound, the results for the inhibition in test [2] and in test [3] were 9% and 0%, respectively. Also, the result in test [5], in test [6], in test [7] and in test [8] was inactive.

On to `CC(C)(CNC(=O)C1CCN(CC2CCCCC2)CC1)c1nc(-c2ccc(Cl)c(O)c2)c(-c2ccncc2)[nH]1`, for which the growth inhibition in test [1] was 31%; in test [4], 98% (active). Further, the inhibition in test [2] was -6%; in test [3] it was -3%. Besides, the result in test [5], in test [6], in test [7] and in test [8] was inactive.

For `CCCCNCc1ccc(-c2nc(CN(CCCn3ccnc3)C(=O)N[C@@H]3C[C@H]3c3ccccc3)cs2)cc1`, the growth inhibition is 34% in test [1] and 100% (active) in test [4]. Further, the inhibition is 21% in test [2] and 3% in test [3]. Further, the outcome in test [5], in test [6], in test [7] and in test [8] was inactive.
